# Bioassay records deposited in PubChem by several laboratories.
# RecA splice inh = blocks M. tuberculosis RecA intein splicing; 290,000 compounds, 0.75% hits; P9WHJ3; inhibition, % (concentration not given with the values); cell-free RecA intein splicing, fluorescence; in the data active means inhibition above about 30%; inconclusive means no clear call, values can overlap the other calls;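 further: 0% = vehicle wells and 100% = reference inhibitor control wells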
# Target sequence (P9WHJ3 whole entry, looked up, canonical isoform): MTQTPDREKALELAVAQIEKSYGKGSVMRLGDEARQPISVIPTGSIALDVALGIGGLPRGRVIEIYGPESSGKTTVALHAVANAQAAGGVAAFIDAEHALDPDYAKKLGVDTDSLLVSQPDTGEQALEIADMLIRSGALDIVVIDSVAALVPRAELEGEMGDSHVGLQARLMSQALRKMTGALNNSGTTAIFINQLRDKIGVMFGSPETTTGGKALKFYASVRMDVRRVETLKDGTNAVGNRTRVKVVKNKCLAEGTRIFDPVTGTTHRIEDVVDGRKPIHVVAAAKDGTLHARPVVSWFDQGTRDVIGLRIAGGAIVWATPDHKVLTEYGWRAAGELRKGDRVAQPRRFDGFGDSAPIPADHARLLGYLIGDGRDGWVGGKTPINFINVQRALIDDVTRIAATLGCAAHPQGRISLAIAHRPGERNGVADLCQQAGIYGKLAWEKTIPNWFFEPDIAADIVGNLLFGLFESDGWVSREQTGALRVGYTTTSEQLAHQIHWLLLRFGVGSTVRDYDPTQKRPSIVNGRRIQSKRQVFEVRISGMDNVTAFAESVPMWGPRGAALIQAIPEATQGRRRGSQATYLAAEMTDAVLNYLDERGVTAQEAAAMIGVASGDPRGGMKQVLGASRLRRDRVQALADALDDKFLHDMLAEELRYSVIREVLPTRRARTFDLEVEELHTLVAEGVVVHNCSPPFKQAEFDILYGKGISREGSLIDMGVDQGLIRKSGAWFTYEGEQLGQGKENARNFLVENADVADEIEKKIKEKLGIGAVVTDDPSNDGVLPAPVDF
# Mtb UGM inh = blocks M. tuberculosis UGM enzyme. P9WIQ1. purified UGM, fluorescence polarization probe displacement. inhibition, % at 10 µM. 320,000 compounds, 0.06% hits. AID 504406; in the data active means inhibition above about 10%, passing the limit was not always enough; inconclusive means no clear call, values can overlap the other calls
# Mtb betalactam = beta-lactam sensitization of Mtb H37Rv. inhibition, % at 25 µM. 330,000 compounds, 0.27% hits. M. tuberculosis H37Rv growth with meropenem, percent inhibition; call rule not given here;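 further: growth measured after seven days incubation then overnight dye step; 0% = bacteria only wells and 100% = bacteria with antibiotic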
# Rv3671c inh = inhibitors of M. tuberculosis serine protease Rv3671c | inhibition, % at 5.96 µM | 320,000 compounds, 0.048% hits | AID 2606; in the data active means inhibition above about 38%;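 further: extracellular domain of Rv3671c used as enzyme; 0% = enzyme with DMSO and 100% = no enzyme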
# Mtb hypoxia rep = inhibitors of hypoxia-regulated fluorescent reporter in Mycobacterium tuberculosis. AID 1159583. M. tuberculosis hypoxia-regulated fluorescent reporter, fluorescence. fluorescence inhibition, % (no concentration beside the values). 300,000 compounds, 0.1% hits; in the data active means fluorescence inhibition mostly above about 23%, no sharp cut-off; inactive means mostly below about 17%
# An asterisk follows results filed as active; u = inconclusive; x = no result shown. Rows were chosen to be rich in hits. Some 0.77% of all compounds tested hit in one or more screens of this group.
SMILES,RecA splice inh,Mtb UGM inh,Mtb betalactam,Rv3671c inh,Mtb hypoxia rep
O=c1c2c([nH]n1-c1ccccc1)CCSC2,63*,-1,-2,4,-12
COC(=O)C1CC2CCC(O)CC2N1Cc1ccccc1OC(=O)c1cccs1 (configuration not stated),x,x,x,x,2
CC(C)N(CC(=O)Nc1ccc(Cl)cc1C(F)(F)F)C(=O)CCl,59*,-1,-5,1,1
O=S(=O)(CCSc1nc2ccccc2o1)c1nc2ccccc2s1,11,6,96,-7,21
COC(=O)C1=C(c2ccc(OC)c(OC)c2)CC2CCC1N2C(=O)N1CCC(C)CC1 (configuration not stated),x,x,x,x,9
CCN(C(=O)COC(=O)c1ccc(O)cc1O)c1c(N)n(Cc2ccccc2)c(=O)[nH]c1=O,x,10*,7,-7,2
CC(=O)Nc1ccccc1NC(=O)CC(C)=NNC(=O)C(=O)N1CCCCC1,x,x,x,x,7
CC1=NNC(=O)/C1=C\c1cn(-c2ccccc2)nc1-c1ccc(Cl)cc1,90*,-3,100,-3,2
COc1ccc(NC(=O)c2cccc(N3C(=O)C4C5C=CC(C5)C4C3=O)c2)cc1Cl (configuration not stated),94*,0,64,-1,x
COC(=O)c1c(C)oc2ccc(N(C(=O)c3ccncc3)S(=O)(=O)c3ccc(C)cc3C)cc12,56*,-2,11,-19,-4
CC(=O)N(C)Cc1ccc(C(=O)CCl)cc1,37*,2,9,5,13
COC(=O)c1c(NC(=O)CN2C(=O)NC3(CCCCC3C)C2=O)sc2c1CCC2 (configuration not stated),x,2,4,-13,29*
CN1CC(=O)N2C(Cc3c([nH]c4ccccc34)C2c2ccc3c(c2)OCO3)C1=O (configuration not stated),x,x,x,x,4
O=C(/C=C/c1ccccc1)c1ccccc1,-1,0,75,1,x
CC(CO)NC(=O)C1CC1C(NP(=O)(c1ccccc1)c1ccccc1)c1ccccc1 (configuration not stated),x,x,x,x,-2
O=C(O)[C@@H](c1ccccc1)N1Cc2ccccc2C1=O,32*,-2,-3,7,0
O=C(NCCN1CCCC1)c1ccccc1Cl,-5,-1,-3,-8,3
Cc1cc(CNC(=O)C2CC2C(NP(=O)(c2ccccc2)c2ccccc2)c2ccccc2)nn1C (configuration not stated),x,x,x,x,12
CCCCOc1ccc(C2C3CN(C(=O)OCC)CC=C3C(C#N)=C(N)C2(C#N)C#N)cc1OC (configuration not stated),33*,1,37,0,1
Nc1ccc2nc(N3CCOCC3)sc2c1,80*,0,8,-1,3
COC(=O)C1=C(c2ccc(C(C)=O)cc2)CC2CCC1N2C(=O)NCCOc1ccccc1Cl (configuration not stated),x,x,x,x,-2
O=C(OCC#CCSc1nnc(-c2ccc(Br)cc2)o1)c1ccco1,1,3,100,-4,35*
O=C(CCl)Nc1sccc1C(=O)c1ccccc1,57*,3,100,-11,x
COc1ccc(NC(=O)/C(C#N)=C/c2ncc([N+](=O)[O-])n2C)c(OC)c1,37*,-7,50,1,-14
O=C(OCn1ncc(Br)c(Br)c1=O)c1c(F)cccc1F,53*,-2,100,-8,x
SMILES,RecA splice inh,Mtb UGM inh,Mtb betalactam,Rv3671c inh,Mtb hypoxia rep
COC(=O)C1=C(c2ccc(F)cc2OCc2ccccc2)CC2CCC1N2C(=O)NCCOc1ccc(OC)cc1 (configuration not stated),x,x,x,x,8
O=Nc1c(O)c2ccccc2c2ccccc12,41*,-1,100,5,11
CCN1C(=C2C(=O)c3ccccc3C2=O)C=Cc2ccccc21,-2,1,1,-2,8
COCCCn1c(=C(C#N)C(=O)Nc2ccc(C(=O)O)cc2)sc(=Cc2cccc(OC)c2OC)c1=O,x,x,x,x,2
CC#CCN1c2ccccc2[C@]23CC(C(=O)OC)N(C(=O)c4ccc(Br)cc4)C2=NC(C(=O)OC)=C(C(=O)OC)C13 (some centres not stated),x,x,x,x,1
CC1=NNC(=O)C1Cc1ccc(F)cc1 (configuration not stated),97*,-1,-2,3,-1
Cc1ccc(S(=O)(=O)N[C@@H](CCCCN)C(=O)CCl)cc1,50*,0,1,-2,x
C#CCOCCOCCOCCNc1nc(N2CCN(C(=O)Cn3cc(CCCN=C(N)N)nn3)CC2)nc(N2CCN(C(=O)C(CCCCN)n3cc(CCCC)nn3)CC2)n1 (configuration not stated),x,x,x,x,2
Nc1cccc(N2C(=O)c3cccc4c(N)ccc(c34)C2=O)c1,-79,29*,-5,6,x
C[C@]12CCC(=O)C(O)=C1CCC1C2CC[C@]2(C)C(=O)CCC12 (some centres not stated),x,x,x,x,8
C=C(C)C1CC=C(CN2CCN(Cc3ccccc3)CC2)CC1 (configuration not stated),3,1,82,-6,22
O=Cc1sc(=O)n(Cc2cccc(C(=O)O)c2)c1Cl,54*,-13,-2,5,1
Cc1ccc([N+](=O)[O-])cc1S(=O)(=O)N(C(=O)c1ccncc1)c1ccc2oc3c(c2c1)CCCC3,43*,0,1,-26,-1
CCOC(=O)N1CCC2(CC1)C(C#N)=C(N)Oc1n[nH]c(CSc3ccc(C)cc3)c12,51*,1,-2,5,x
Brc1ccc(OCc2nnc3n2CCC3)cc1,1,-2,81,-5,36*
CCOc1cc(C=NNc2cc(C)nc(-n3nc(C)cc3C)n2)ccc1O,x,x,x,x,39*
Oc1ccc(/C=N/N=C/c2ccc(O)c(O)c2)cc1O,-6,5,3,-10,x
Cc1cc(COC(=O)C2N3C(=O)C(NC(=O)COc4ccccc4)C3SC2(C)C)on1 (configuration not stated),x,x,x,x,6
Cc1ccc2nsnc2c1NS(=O)(=O)c1c(C)ccc2nsnc12,36*,2,-2,-5,2
CC(=O)Nc1ccc(NC2=CC(=O)c3ccccc3C2=O)cc1,23,-2,0,-7,10
CNC(=C[N+](=O)[O-])NCCSCc1ccc(CN(C)C)o1,x,x,x,x,4
O=C(CCSc1nnc(-c2ccccc2)o1)N1CCOCC1,0,0,96,-7,40*
O=C(NC(Cc1ccccc1)C(=O)OCc1ccccc1)c1nc[nH]c1C(=O)N1CCNCC1 (configuration not stated),x,x,x,x,14
O=C(N/N=C/c1c(O)n(Cc2ccc(F)cc2)c(=O)[nH]c1=O)c1ccccc1O,32*,1,4,-31,5
CCOC(=O)c1ccc(COC(=O)c2ccc3c(c2)-c2ccccc2C3=O)cc1,2,0,9,2,-4
